Reference: PubChem BioAssay (EPA / NIEHS)
“And” between values parts separate entries of the source, which are not always exact repeats. Equal entries are not always repeated. The source made the active and inactive calls. Rule for the calls: active = hit-call score of the fitted dose curve at least 0.9, where 1 is the maximum; inactive = score below 0.9.

These compounds were tested against Aryl hydrocarbon receptor (Homo sapiens) (UniProt P35869) (assay: ATG_Ahr_CIS: Attagene CIS-FACTORIAL HepG2 Assay for human Aryl Hydrocarbon Receptor (Ahr) (AID 2282930)). Conditions: HepG2 AhR cis-factorial reporter transcription; actives raise or lower the signal.
Aryl hydrocarbon receptor (Homo sapiens), sequence (P35869 whole entry, looked up): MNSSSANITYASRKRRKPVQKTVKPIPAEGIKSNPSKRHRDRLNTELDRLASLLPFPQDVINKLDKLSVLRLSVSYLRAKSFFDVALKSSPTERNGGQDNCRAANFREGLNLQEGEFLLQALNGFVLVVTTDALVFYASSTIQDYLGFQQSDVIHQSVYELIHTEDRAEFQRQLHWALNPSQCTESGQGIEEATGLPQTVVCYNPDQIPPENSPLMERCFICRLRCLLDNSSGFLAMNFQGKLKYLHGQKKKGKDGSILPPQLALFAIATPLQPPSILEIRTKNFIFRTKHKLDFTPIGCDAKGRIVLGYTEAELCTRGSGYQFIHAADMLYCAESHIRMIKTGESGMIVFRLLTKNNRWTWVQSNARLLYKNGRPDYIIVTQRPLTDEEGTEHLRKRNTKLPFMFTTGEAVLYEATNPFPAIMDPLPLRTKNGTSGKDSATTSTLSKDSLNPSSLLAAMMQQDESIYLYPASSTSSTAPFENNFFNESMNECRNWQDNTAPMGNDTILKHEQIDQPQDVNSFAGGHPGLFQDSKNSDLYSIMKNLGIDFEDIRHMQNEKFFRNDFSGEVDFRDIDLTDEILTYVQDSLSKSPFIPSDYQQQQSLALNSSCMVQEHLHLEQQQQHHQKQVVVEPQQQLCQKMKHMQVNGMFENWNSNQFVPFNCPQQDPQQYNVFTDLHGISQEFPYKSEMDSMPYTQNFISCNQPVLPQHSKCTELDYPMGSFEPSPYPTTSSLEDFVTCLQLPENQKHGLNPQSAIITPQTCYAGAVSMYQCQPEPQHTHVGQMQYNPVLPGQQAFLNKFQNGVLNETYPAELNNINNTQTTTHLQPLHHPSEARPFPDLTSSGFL
Procedure, shortened: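 HepG2, transient MRTU (cis) transfection, 24 h exposure. RNA → cDNA → PCR → 6-FAM primer extension → HpaI 2 h 37 C → CE. Fit: bidirectional, DMSO baseline.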

| Compound | outcome | AC50 |
| --- | --- | --- |
| CCCCCCCC(OC)OC | inactive | – |
| Cc1cc(C(=C2C=CC(=Nc3ccc(S(=O)(=O)O)cc3)C=C2)c2ccc(Nc3ccc(S(=O)(=O)O)cc3)cc2)cc(S(=O)(=O)O)c1N | inactive | – |
| Clc1ccc(Nc2nnc(Cc3ccncc3)c3ccccc23)cc1 | inactive | – |
| Cc1ccc2ccc3ccc(C)cc3c2c1 | – | 50.6 µM (active) |
| OCC1CCC(CO)CC1 (stereo not drawn) | inactive | – |
| O=S(=O)(O)c1ccccc1 | inactive | – |
| CCOC=O | inactive | – |
| OCCN1CN(CCO)CN(CCO)C1 | inactive | – |
| O=C1OC2(c3ccccc31)c1cc(I)c(O)c(I)c1Oc1c2cc(I)c(O)c1I | – | 15.4 µM (active) and 27.3 µM (active) and 27.9 µM (active) |
| O=C1Cc2ccccc2N1c1c(Cl)cccc1Cl | inactive | – |
| Oc1ccc(Cc2ccccc2O)cc1 | inactive | – |
| Oc1c(Cl)ccc(Cl)c1Cl | – | 68.3 µM (active) |
| C=CCOCC(CO)(CO)CO | inactive | – |
| C=CC(C)(CCC=C(C)C)OC(C)=O (stereo not drawn) | inactive | – |
| c1cnc2c(c1)ccc1cccnc12 | inactive | – |
| O=C(F)C(F)(F)C(F)(F)C(F)(F)C(=O)F | inactive | – |
| c1cc2cccc3c4cccc5cccc(c(c1)c23)c54 | – | 17.6 µM (active) |
| O=P(O)(O)CCC(F)(F)C(F)(F)C(F)(F)C(F)(F)C(F)(F)C(F)(F)F | inactive | – |
| FC(F)(F)C(F)(F)C(F)(F)C(F)(F)I | inactive | – |
| CCCCCCOC(=O)c1ccc(O)cc1 | inactive | – |
| Nc1ccc(O)c(C(=O)O)c1 | inactive | – |
| CC(C)(O)C(=O)c1ccccc1 | inactive | – |
| CC1CCC(C(=O)O)CC1 (stereo not drawn) | inactive | – |
